Laboratory results: PubChem BioAssay AID1159580 (chemical genetic matrix, 2015)
The whole screen tested about 5,500 compounds, of which about 2,000 (36%) were called active. Roughly 18% stayed inconclusive and do not appear here. No stated cut-off is given here; in the data, active means normalized growth mostly below about 0.91 (no sharp cut-off); inconclusive means no clear call, values can overlap the other calls; inactive means mostly above about 0.92. The list shows a part of the results.

Assay: chemical genetic growth profiling, strain panel (AID 1159580);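 further: tested at 20 µM; growth read once vehicle control cultures reached saturation at 30 °C; 1 = growth at the plate median or of vehicle wells; lower values mean less growth of the strain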
Details: growth OD

Measured: normalized growth

O=S(=O)(O)c1cccc2cccc(Cl)c12
inactive: S. cerevisiae deletion strains, locus YAL013W, strain DEP1, hits give low values 1.01 | S. cerevisiae deletion strains, locus YBR229C, strain ROT2, hits give low values 1.01 | S. cerevisiae deletion strains, locus YDL101C, strain DUN1, hits give low values 0.984 | S. cerevisiae deletion strains, locus YDR150W, strain NUM1, hits give low values 0.93 | S. cerevisiae deletion strains, locus YEL061C, strain CIN8, hits give low values 0.998 | S. cerevisiae deletion strains, locus YGR078C, strain PAC10, hits give low values 1 | S. cerevisiae deletion strains, locus YHR030C, strain SLT2, hits give low values 0.985 | S. cerevisiae deletion strains, locus YHR087W, strain rtc3, hits give low values 1.06 | S. cerevisiae deletion strains, locus YJL187C, strain SWE1, hits give low values 1 | S. cerevisiae deletion strains, locus YJR043C, strain POL32, hits give low values 0.993 | S. cerevisiae deletion strains, locus YJR075W, strain HOC1, hits give low values 0.999 | S. cerevisiae deletion strains, locus YLR039C, strain RIC1, hits give low values 0.996 | S. cerevisiae deletion strains, locus YLR058C, strain SHM2 (second series), hits give low values 1.01 | S. cerevisiae deletion strains, locus YLR085C, strain ARP6, hits give low values 1.03 | S. cerevisiae deletion strains, locus YLR262C, strain YPT6, hits give low values 1.01 | S. cerevisiae deletion strains, locus YML094W, strain GIM5, hits give low values 1.03 | S. cerevisiae deletion strains, locus YMR219W, strain ESC1, hits give low values 1.02 | S. cerevisiae deletion strains, locus YMR263W, strain SAP30, hits give low values 1.01 | S. cerevisiae deletion strains, locus YMR307W, strain GAS1, hits give low values 0.996 | S. cerevisiae deletion strains, locus YNL153C, strain GIM3, hits give low values 0.999 | S. cerevisiae deletion strains, locus YNL298W, strain CLA4 (second series), hits give low values 1.02 | S. cerevisiae deletion strains, locus YNL322C, strain KRE1, hits give low values 1 | S. cerevisiae deletion strains, locus YNR030W, strain Alg12, hits give low values 1.03 | S. cerevisiae deletion strains, locus YPL055C, strain LGE1, hits give low values 1.02 | S. cerevisiae deletion strains, locus YPL241C, strain CIN2, hits give low values 1.01 | S. cerevisiae deletion strains, locus YPR135W, strain CTF4, hits give low values 0.973 | S. cerevisiae strains, strain wild type, hits give low values 0.984
